The list is not random: actives were taken first. Their share in the collection is about 0.97%.
Rv3671c protease – inhibits the M. tuberculosis serine protease Rv3671c; inhibition, % at 5.96 µM; actives 0.048% (n = 320,000); AID 2606; in the data active means inhibition above about 38%;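 further: extracellular domain of Rv3671c used as enzyme; 0% = enzyme with DMSO and 100% = no enzyme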
Mtb BioA inh – BioA (M. tuberculosis) enzyme inhibition; actives 0.096% (n = 360,000); purified M. tuberculosis BioA enzyme, plate reader; inhibition, % at 9.99 µM; in the data active means inhibition above about 40%
FadD28 FP inh – blocks FadD28 binding to the bisubstrate probe. fluorescence polarization. inhibition, % at 12.5 µM. actives 0.22% (n = 360,000); in the data active means inhibition above about 8.5%, passing the limit was not always enough
UGM FP inh – blocks M. tuberculosis UGM enzyme; inhibition, % at 10 µM; purified UGM, fluorescence polarization probe displacement; actives 0.06% (n = 320,000); in the data active means inhibition above about 10%, passing the limit was not always enough
RecA intein inh – blocks M. tuberculosis RecA intein splicing. P9WHJ3. cell-free RecA intein splicing, fluorescence. inhibition, % (concentration not given with the values). actives 0.75% (n = 290,000); in the data active means inhibition above about 30%;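 further: 0% = vehicle wells and 100% = reference inhibitor control wells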
TcdB GH inh – inhibitors of Clostridioides difficile toxin B glycohydrolase; inhibition, % at 9.99 µM; P18177; AID 652162; actives 0.24% (n = 350,000); TcdB glycohydrolase enzymatic assay, plate reader; in the data active means inhibition above about 10%
GFP chromophore – counter-screen: blocks GFP chromophore formation | shares compounds with RecA intein inh | EC50, µM | cell-free GFP chromophore formation, fluorescence | actives 83% (n = 2,100); call rule not given here
* hit, by the source's call.

How did CCOc1ccc(N=Nc2c(N)[nH][nH]c2=O)cc1 do in these assays?
Rv3671c protease: 5.1; FadD28 FP inh: -3.9; UGM FP inh: 1.4; RecA intein inh: 53.9*; TcdB GH inh: 0.8; GFP chromophore: 17.8*

Results for Cc1[nH][nH]c(=O)c1C(c1c(C)[nH][nH]c1=O)c1cn(Cc2ccccc2Cl)c2ccccc12 ?
Mtb BioA inh: 1.0; FadD28 FP inh: -0.2; RecA intein inh: 98.7*; GFP chromophore: 0.509*

Results for COc1ccc(C(CC(=O)c2ccc(C)cc2)C(C#N)C#N)cc1OC (stereo unspecified) ?
Rv3671c protease: -11.0; FadD28 FP inh: -1.1; UGM FP inh: -1.1; RecA intein inh: 54.4*; GFP chromophore: 30.4*

How did CC(=O)Nc1ccc(NC2=CC(=O)c3ccccc3C2=O)cc1 do in these assays?
Rv3671c protease: -7.3; Mtb BioA inh: -0.4; FadD28 FP inh: -2.9; UGM FP inh: -1.6; RecA intein inh: 23.2; TcdB GH inh: 0.0

What do the screens show for `COc1cc(C2C(C#N)=C(N)Oc3n[nH]c(-c4cccnc4)c32)cc(Br)c1O` (stereo unspecified)?
Rv3671c protease: -42.4; Mtb BioA inh: 1.0; FadD28 FP inh: -0.7; UGM FP inh: -0.7; RecA intein inh: 81.0*; TcdB GH inh: 0.3; GFP chromophore: 14.2*

What do the screens show for `CNC(=O)c1cc(C(=O)c2ccccc2Br)c[nH]1`?
Rv3671c protease: 2.5; Mtb BioA inh: 3.2; FadD28 FP inh: -1.5; UGM FP inh: 2.0; RecA intein inh: 1.0; TcdB GH inh: 1.1

How did CNCc1ccccc1Sc1ccc(O)c(O)c1 do in these assays?
Rv3671c protease: -1.2; FadD28 FP inh: -1.8; UGM FP inh: 1.3; RecA intein inh: 88.0*; TcdB GH inh: -60.9; GFP chromophore: 3.27*

What do the screens show for `CC1CC(=O)c2c(cc3c(-c4c(O)cc(O)c5c(O)c6c(cc45)OC(C)CC6=O)c(O)cc(O)c3c2O)O1` (stereo unspecified)?
Rv3671c protease: 34.6; Mtb BioA inh: 2.3; FadD28 FP inh: 13.2*; UGM FP inh: 5.2; RecA intein inh: 95.7*; GFP chromophore: 2.5*

Results for C[C@H]1CN([C@@H](C)CO)S(=O)(=O)c2ccc(-c3ccncc3)cc2O[C@@H]1CN(C)Cc1ccccc1 ?
Mtb BioA inh: 1.8; TcdB GH inh: 3.9

Results for CCN(CC)c1ccc(/C=N/NC(=O)c2ccc3nc[nH]c3c2)cc1 ?
Rv3671c protease: 0.2; Mtb BioA inh: 3.3; FadD28 FP inh: 31.4*; UGM FP inh: 1.2; RecA intein inh: -4.4; TcdB GH inh: 1.2

What do the screens show for `CC(=O)Nc1ccccc1NC(=O)C/C(C)=N/NC(=O)C(=O)N1CCCCC1`?
Rv3671c protease: -5.1; Mtb BioA inh: -1.0; FadD28 FP inh: 1.3; UGM FP inh: -0.6; RecA intein inh: 85.0*; TcdB GH inh: 2.0; GFP chromophore: 10.1*

Results for CCc1ccc(NC(=O)c2nc(S(=O)(=O)Cc3ccccc3)ncc2Cl)cc1 ?
Rv3671c protease: -17.2; Mtb BioA inh: -1.8; FadD28 FP inh: -3.8; UGM FP inh: -2.5; RecA intein inh: 38.6*; TcdB GH inh: -0.7; GFP chromophore: 2.16*

How did COc1ccccc1CNC(=O)C[C@H]1CC[C@H](NC(C)=O)[C@@H](CO)O1 do in these assays?
Mtb BioA inh: 0.6; TcdB GH inh: -8.6

How did N/C(=N\O)c1cn(Cc2ccccc2Cl)c2ccccc12 do in these assays?
Rv3671c protease: 7.6; Mtb BioA inh: 0.5; FadD28 FP inh: -5.2; UGM FP inh: 1.7; RecA intein inh: 10.3; TcdB GH inh: 2.0

What do the screens show for `CCOc1ccc(-c2[nH]nc3c2C(c2ccc(O)cc2)C(C#N)=C(N)O3)cc1` (stereo unspecified)?
Rv3671c protease: -10.2; FadD28 FP inh: -4.6; UGM FP inh: 1.1; RecA intein inh: 62.5*; TcdB GH inh: 0.5; GFP chromophore: 14.7*

How did C[C@H]1CCCCO[C@@H](CN(C)C(=O)Nc2ccc(F)cc2)[C@@H](C)CN([C@@H](C)CO)C(=O)c2cc(NS(C)(=O)=O)ccc2O1 do in these assays?
Mtb BioA inh: -1.1; TcdB GH inh: -0.5

Results for C[C@H]1CCCCO[C@H](CN(C)S(=O)(=O)c2ccc(Cl)cc2)[C@@H](C)CN([C@@H](C)CO)C(=O)c2cc(NC(=O)c3ccccc3)ccc2O1 ?
Mtb BioA inh: 2.2; TcdB GH inh: -1.0

What do the screens show for `CN(C)CCSc1nnc2[nH]c3ccccc3c2n1`?
Rv3671c protease: 3.4; FadD28 FP inh: -1.3; UGM FP inh: 0.1; RecA intein inh: 32.1*; GFP chromophore: 9.39*

What do the screens show for `COc1cccc(CN2CCN(Cc3ccc(C#CC(C)(C)O)s3)CC2CCO)c1` (stereo unspecified)?
Rv3671c protease: 0.6; Mtb BioA inh: 0.7; FadD28 FP inh: -3.6; UGM FP inh: -4.2; RecA intein inh: 77.1*; TcdB GH inh: 0.2; GFP chromophore: >38

How did O=C1CC(c2ccc(O)cc2)Oc2cc(O)cc(O)c21 (stereo unspecified) do in these assays?
Rv3671c protease: -19.8; Mtb BioA inh: 0.8; FadD28 FP inh: -4.1; UGM FP inh: 2.6; RecA intein inh: 0.7; TcdB GH inh: 1.6

What do the screens show for `CO[C@@H]1CN(C)C(=O)c2ccc(NC(=O)CC(F)(F)F)cc2OC[C@@H](C)N(S(=O)(=O)c2cn(C)cn2)C[C@@H]1C`?
Mtb BioA inh: -1.9; TcdB GH inh: -0.4

What do the screens show for `COCc1[nH]nc2c1C(c1ccsc1)C(C#N)=C(N)O2` (stereo unspecified)?
Rv3671c protease: -5.1; FadD28 FP inh: -2.7; UGM FP inh: -1.3; RecA intein inh: 64.0*; GFP chromophore: 35*

Results for O=C(C[C@H]1CC[C@@H](NC(=O)CN2CCOCC2)[C@H](CO)O1)NC1CCCCC1 ?
Mtb BioA inh: -1.6; TcdB GH inh: 0.4

What do the screens show for `Cc1noc(C)c1NC(=O)N(C)C[C@@H]1Oc2ncc(C#CC3CCCC3)cc2C(=O)N([C@@H](C)CO)C[C@H]1C`?
Mtb BioA inh: -0.9; TcdB GH inh: -1.8

How did NC(Cc1cc(O)c(O)cc1O)C(=O)O (stereo unspecified) do in these assays?
Rv3671c protease: 30.3; UGM FP inh: 1.5

Results for CNC[C@@H]1OCCCC[C@H](C)Oc2ccc(NC(=O)Cc3ccccc3)cc2C(=O)N([C@@H](C)CO)C[C@@H]1C ?
Mtb BioA inh: -0.8; TcdB GH inh: -0.6

What do the screens show for `CC(=O)NCc1ccc(C(=O)CCl)cc1`?
Rv3671c protease: 1.6; Mtb BioA inh: 0.1; FadD28 FP inh: -2.2; UGM FP inh: 1.5; RecA intein inh: 23.0; TcdB GH inh: 0.3

Results for COc1cc(N=Nc2cccc(S(N)(=O)=O)c2)c2ccccc2c1N ?
Rv3671c protease: -6.4; Mtb BioA inh: 0.7; FadD28 FP inh: 9.7*; UGM FP inh: -2.1; RecA intein inh: 45.4*; TcdB GH inh: 0.4; GFP chromophore: 33.3*

What do the screens show for `O=C(O)c1ccc(NC2=C(N3CCOCC3)C(=O)c3ccccc3C2=O)cc1`?
Rv3671c protease: -105.0; FadD28 FP inh: -2.7; UGM FP inh: 0.7; RecA intein inh: 4.2

Screens deposited in PubChem BioAssay by several laboratories.
